Assay results from PMC4336329 (PLoS ONE, 2015).
The whole screen tested about 310,000 compounds, of which about 2,200 (0.71%) showed an effect of 50% or more. Effects have a minus sign here. For the sample, strong results were picked, then their nearest neighbours and some compounds at random.

These compounds were tested against human ether-à-go-go-related gene (hERG) potassium channel (human, UniProt Q12809) (assay: primary screen, population patch clamp on CHO cells stably expressing hERG; higher = less effect of the substance).
human ether-à-go-go-related gene (hERG) potassium channel, sequence (Q12809 whole entry, looked up): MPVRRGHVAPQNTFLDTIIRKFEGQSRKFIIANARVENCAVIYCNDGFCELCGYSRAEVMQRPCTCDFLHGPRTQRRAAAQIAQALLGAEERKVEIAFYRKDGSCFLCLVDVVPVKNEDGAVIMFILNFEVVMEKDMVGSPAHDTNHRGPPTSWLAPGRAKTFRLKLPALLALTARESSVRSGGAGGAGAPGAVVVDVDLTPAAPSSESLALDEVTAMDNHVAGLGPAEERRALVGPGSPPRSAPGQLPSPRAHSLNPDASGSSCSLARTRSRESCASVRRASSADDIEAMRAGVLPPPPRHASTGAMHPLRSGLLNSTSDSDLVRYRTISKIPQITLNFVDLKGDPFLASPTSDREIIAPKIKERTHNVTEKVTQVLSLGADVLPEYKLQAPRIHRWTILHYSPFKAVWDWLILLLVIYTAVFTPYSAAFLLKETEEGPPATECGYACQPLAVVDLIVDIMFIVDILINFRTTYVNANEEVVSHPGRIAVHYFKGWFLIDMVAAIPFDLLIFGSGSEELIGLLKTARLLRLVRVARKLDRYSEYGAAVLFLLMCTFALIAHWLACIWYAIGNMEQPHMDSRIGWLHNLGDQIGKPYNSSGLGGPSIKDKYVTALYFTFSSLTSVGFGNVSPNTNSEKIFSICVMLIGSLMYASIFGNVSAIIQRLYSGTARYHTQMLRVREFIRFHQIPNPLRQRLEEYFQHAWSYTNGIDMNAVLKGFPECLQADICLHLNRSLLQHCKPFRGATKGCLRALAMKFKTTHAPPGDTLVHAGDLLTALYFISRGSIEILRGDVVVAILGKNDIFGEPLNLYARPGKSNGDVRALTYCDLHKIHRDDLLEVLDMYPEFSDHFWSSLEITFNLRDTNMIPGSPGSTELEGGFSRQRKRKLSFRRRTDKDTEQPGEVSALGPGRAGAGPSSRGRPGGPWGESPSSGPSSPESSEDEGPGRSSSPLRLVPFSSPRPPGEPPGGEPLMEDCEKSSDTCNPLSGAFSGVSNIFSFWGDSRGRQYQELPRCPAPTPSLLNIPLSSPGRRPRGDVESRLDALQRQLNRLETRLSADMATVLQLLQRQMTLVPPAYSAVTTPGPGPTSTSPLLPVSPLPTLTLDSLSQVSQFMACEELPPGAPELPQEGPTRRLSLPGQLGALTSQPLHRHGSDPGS

In order of rising “hERG current change (%, negative = inhibition) at 1uM” value:
1. CCOc1ccc(CN2CCC(n3nccc3NC(=O)c3ccccc3OC)CC2)cc1  -89.4%
2. OCC1(CCOc2ccccc2)CCN(Cc2ccc(OC(F)F)cc2)CC1  -87.1%
3. COc1ccccc1C(=O)Nc1ccnn1C1CCN(Cc2ccccc2OCCO)CC1  -79.5%
4. COc1cc(CN2CCC(n3nccc3NC(=O)c3ccccc3OC)CC2)ccc1F  -77.6%
5. CCN1CCN(c2c(Cl)cccc2NC(=O)c2ccc([N+](=O)[O-])o2)CC1  -77%
6. COc1ccccc1C(=O)Nc1ccnn1C1CCN(Cc2cn(C)c3ccccc23)CC1  -74.9%
7. CCCn1ncc(CN2CCC(n3nccc3NC(=O)c3ccccc3OC)CC2)c1C  -73.2%
8. COc1ccc(NC(=O)CSc2nc3ccccc3c(=O)n2CCCN2CCC(C)CC2)c(OC)c1  -72.1%
9. CCN1CCN(c2c(Cl)cccc2NC(=O)c2ccco2)CC1  -70.7%
10. CCOc1ccccc1CN1CCC(CO)(CCOc2ccccc2)CC1  -66.8%
11. CCn1ccnc1CN1CCC(n2nccc2NC(=O)c2ccccc2OC)CC1  -64.9%
12. CC1CCN(CCCn2c(SCC(=O)NC3CCCC3)nc3ccccc3c2=O)CC1  -64.8%
13. COc1ccccc1C(=O)Nc1ccnn1C1CCN(Cc2ccc3nonc3c2)CC1  -61.8%
14. C=CCOc1ccccc1CN1CCC(CO)(CCOc2ccccc2)CC1  -61.4%
15. CCN1CCN(c2c(Cl)cccc2NC(=O)c2ccc(Br)o2)CC1  -59.3%
16. OCC1(CCOc2ccccc2)CCN(Cc2ccccc2OC(F)F)CC1  -54.4%
17. CCn1cc(CN2CCC(n3nccc3NC(=O)c3ccccc3OC)CC2)cn1  -53.5%
18. COc1ccccc1C(=O)Nc1ccnn1C1CCN(Cc2csc(C(C)=O)c2)CC1  -50.9%
19. Cn1cc(CN2CCC(n3nccc3NC(=O)c3ccccc3Cl)CC2)c2ccccc21  -47.6%
20. CCCn1ncc(CN2CCC(n3nccc3NC(=O)c3ccccc3Cl)CC2)c1C  -47.6%
21. COc1ccccc1CN1CCC(n2nccc2NC(=O)c2ccccc2Cl)CC1  -47.2%
22. O=C(Cc1csc(NC(=O)Nc2cccc(Cl)c2)n1)NCc1cccnc1  -44.2%
23. CC(=O)c1cc(CN2CCC(n3nccc3NC(=O)c3ccccc3Cl)CC2)cs1  -40.5%
24. CC1CCN(CCCn2c(SCC(=O)Nc3ccccc3Cl)nc3ccccc3c2=O)CC1  -34.1%
25. OCC1(CCOc2ccccc2)CCN(Cc2ccc3c(c2)OCCO3)CC1  -31.2%
26. COc1ccccc1C(=O)Nc1ccnn1C1CCN(Cc2cnn(C)c2C)CC1  -28.8%
27. COc1ccc(NC(=O)CSc2nc3ccccc3c(=O)n2CCCN2CCCCC2)c(OC)c1  -27.7%
28. COc1ccccc1C(=O)Nc1ccnn1C1CCN(Cc2cnn(C)c2)CC1  -27%
29. COc1ccccc1C(=O)Nc1ccnn1C1CCN(Cc2cnc(N(C)C)s2)CC1  -24.7%
30. CCC1=Nc2ccccc2NC2=C1C(=O)CCC2.Cl  -18.7%
31. CSc1cccc(NC(=S)N(CCCN2CCCC2)Cc2cccs2)c1  -17.9%
32. CC(=O)c1cc(CN2CCC(n3nccc3NC(=O)c3ccccc3C)CC2)cs1  -15.8%
33. Cc1c(C2N3CC4(C)CN2CC(C)(C3)C4=O)c2ccccc2n1C (stereo not drawn)  -15.5%
34. CCn1cc(CN2CCC(n3nccc3NC(=O)c3ccccc3C)CC2)cn1  -14.9%
35. O=C(Nc1ccnn1C1CCN(Cc2ccccc2OCCO)CC1)c1cccc(F)c1  -6.97%
36. O=C(Nc1cccc(Cl)c1N1CCCC1)c1ccc(Br)o1  -5.81%
37. CCCCn1nnc(NC(=O)Cc2ccc(Cl)cc2)n1  -4.74%
38. N#CCC1c2ccccc2CCN1C(=O)Nc1ccc(C(F)(F)F)cc1 (stereo not drawn)  -4.23%
39. COC(=O)COc1cc(C)cc2oc(=O)c3c(c12)CCCC3  -4.18%
40. CC(C)COC(=O)NC1c2ccccc2Oc2ccccc21  -2.38%
41. COC(=O)c1nnn(-c2nonc2N)c1COc1ccc(C=O)cc1OC  -1.8%
42. OCC1(CCOc2ccccc2)CCN(Cc2cc(Cl)ccc2O)CC1  -0.875%
43. Cc1cc(C)c(CN2CCC(CO)(CCOc3ccccc3)CC2)cc1C  -0.659%
44. COc1ccc(C(=O)Nc2ccnn2C2CCN(Cc3ccc4nonc4c3)CC2)cc1  -0.334%
45. Cc1ccc(NC(=O)c2ccncc2)cc1S(=O)(=O)N(C)C  0.0196%
46. O=C(Nc1ccc(Cl)cn1)Nc1ccccc1F  0.928%
47. COc1ccc(NC(=O)CSc2nc3ccccc3c(=O)n2CCCN2CCOCC2)c(OC)c1  1.25%
48. COc1ccccc1C(=O)Nc1ccnn1C1CCN(Cc2ccn[nH]2)CC1  1.62%
49. COc1cc(CN2CCC(n3nccc3NC(=O)C3CCOC3)CC2)ccc1F (stereo not drawn)  2.37%
50. O=C(Nc1cccc(Cl)c1N1CCOCC1)c1ccc([N+](=O)[O-])o1  3.63%
51. OCC1(CCOc2ccccc2)CCN(Cc2ccccc2C(F)(F)F)CC1  3.9%
52. O=C(Nc1cccc(Cl)c1N1CCOCC1)c1ccc(Br)o1  4.08%
53. COc1ccccc1C(=O)Nc1ccnn1C1CCN(C(=O)C2CCOC2)CC1 (stereo not drawn)  4.19%
54. O=C(Nc1cccc(Cl)c1N1CCOCC1)c1ccco1  4.55%
55. CCCCn1c(O)c(C(CC)=Nc2ccc(OC)cc2OC)c(=O)[nH]c1=O  4.73%
56. Cc1cccc(C(=O)NCCCn2ccnc2)c1C  4.84%
57. CCCCn1c(SCC(=O)NC2CCCC2)nc2ccccc2c1=O  4.94%
58. N#Cc1ccc(/C=C/C(=O)c2ccco2)cc1  5.85%
59. COc1ccccc1C(=O)Nc1ccnn1C1CCN(Cc2ncc[nH]2)CC1  6%
60. COC(=O)C(NC(C)=O)(Nc1ccc(Br)cn1)C(F)(F)F (stereo not drawn)  6.68%
61. CCOC(=O)c1c(C)[nH]c(C)c1S(=O)(=O)NCC1CCN(Cc2ccccc2F)CC1  8.12%
62. Cc1nn(C)cc1CN1CCC(CO)(CCOc2ccccc2)CC1  8.14%
63. COc1ccc(NC2CCCN(C(=O)CSc3ccccc3)C2)cc1 (stereo not drawn)  8.31%
64. COc1ccc(C(=O)NC2CC3CCCC(C2)N3CC(C)C)cc1OC (stereo not drawn)  8.35%
65. CCc1ccc(NC(=O)c2noc(C(C)C)c2[N+](=O)[O-])cc1  8.97%
66. CC1CCCCC1NC(=O)COC(=O)c1ccc(N(C)C)cc1 (stereo not drawn)  9.14%
67. OCCNC(=S)NCCc1ccccc1  9.19%
68. COc1cc(CN2CCC(n3nccc3NC(=O)CCCc3ccccc3)CC2)ccc1F  9.25%
69. Cc1ccc2c(CN3CC(C)CC(C)C3)cc(=O)oc2c1C (stereo not drawn)  9.29%
70. O=C(CNC(=O)c1ccc(Br)cc1)NCC(=O)OCC(=O)c1ccccc1  9.69%
71. O=C(Nc1cccc(Cl)c1N1CCCC1)c1ccc([N+](=O)[O-])o1  9.79%
72. CC(C)c1cc(C(=O)N2CCCC(N3CCN(c4ccccc4F)CC3)C2)nc(N)n1 (stereo not drawn)  10.1%
73. CC(C)(C)NC(=O)Cn1c(SCC(=O)Nc2nccs2)nc2ccccc21  10.4%
74. CC(=O)Nc1ccc(NC(=O)CSc2nccn2Cc2ccccc2)cc1  10.5%
75. CN/C=C(/Cl)P(=O)(OC(C)C)OC(C)C  11%
76. CCCCNC(=O)COC(=O)c1ccc(C)c(NC(=O)c2ccco2)c1  11.3%
77. COc1cc2nc(CN3CCOCC3)n(CC(=O)NCC(F)(F)F)c(=O)c2cc1OC  11.5%
78. COC(=O)C1(C)Cc2cc(OC(C)=O)c(OC(C)=O)cc2N1 (stereo not drawn)  11.7%
79. COc1ccccc1S(=O)(=O)CC(O)COc1ccc(F)cc1Cl (stereo not drawn)  12.6%
80. O=C(Nc1ccc(Cl)cc1)Nc1nnc(Cc2ccc([N+](=O)[O-])cc2)s1  13.9%
81. Cc1nc([N+](=O)[O-])cn1CC(=O)Nc1ccc(Cl)cc1  14.3%
82. COc1ccccc1CCNC(=O)C1CCN(c2nnc(C)c3c(C)n(-c4ccc(C)cc4)nc23)CC1  14.7%
83. CC1=Nc2cc(C(=O)NCCCN3CCOCC3)ccc2Sc2c(C)ccc(C)c21  14.7%
84. O=C(CCCN1C(=O)c2ccccc2C1=O)Nc1nncs1  14.9%
85. COCCNC(=S)N(CCN(C)C)Cc1cc2cc3c(cc2[nH]c1=O)OCO3  15.5%
86. CCn1ccnc1CN1CCC(n2nccc2NC(=O)CCc2ccccc2)CC1  15.9%
87. O=C(Nc1cccc(Cl)c1N1CCCC1)c1ccco1  16.2%
88. O=C(Oc1ccc(C(=S)N2CCOCC2)cc1)c1ccccc1[N+](=O)[O-]  21.2%
89. CC(=O)Nc1cc2c3c(c1)CCN3C(=O)CC2  22.9%
90. CC(C)Oc1ccc(N2CC(C(=O)Nc3ccc(N4CCOCC4)cc3)CC2=O)cc1 (stereo not drawn)  24.6%
